# Compounds with a hit are over-represented: about 0.93% of the library has one in this group of screens.
# HIF activator = HIF pathway transcriptional activators, primary screen, cell-based, U2OS HRE-luciferase, luminescence | 300,000 tested, 0.32% active | U2OS HRE-luciferase reporter; normalized: DMSO 0%, desferrioxamine 100% | activation, % at 7.5 µM (by protocol);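 active means mean activation of at least 10% of the iron chelator positive control signal, with at least half of replicates also reaching 10%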
# Jurkat NFkB inh = inhibitors of induced NF-kB luciferase reporter, primary screen, TCR NF-kB activation inhibitor project, cell-based, luminescence, uHTS; Jurkat, PMA/ionomycin-induced NF-kB luciferase reporter; inhibition, % at 4 µM; 330,000 tested, 0.53% active; in the data active means inhibition above about 50%
# F508del corr = F508del CFTR correction, initial screen, CFBE line, single point. CFBE cells, YFP halide quenching; stimulated with forskolin plus potentiator P3; % fluorescence drop versus neutral controls. 350,000 tested, 0.36% active. activity (quench increase), % at 7.58 µM;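 active means mean added fluorescence quench of at least 8% versus neutral control, with both replicates also reaching 8%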;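 further: cells transiently co-express mutant CFTR-F508del with the halide-sensitive YFP; corrector assay measuring rescue of mutant channel to the surface after 24 h compound exposure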
# 697 NFkB inh = inhibitors of PMA/ionomycin-induced NF-kB reporter, 697 cells, primary screen, B-cell NF-kB inhibitor project, cell-based, luminescence, uHTS; inhibition, % at 4 µM; 697 B-cell NF-kB luciferase reporter, 16 h; 330,000 tested, 0.33% active; AID 435022, 2010; in the data active means inhibition above about 35%
# Jurkat NFkB conf = PMA/ionomycin-induced NF-kB reporter inhibitors, Jurkat retest, confirmation, T-cell NF-kB inhibitor project, cell-based, luminescence, single concentration. 2,700 tested, 27% active. inhibition, % at 4 µM. Jurkat NF-kB luciferase, 16 h. shares compounds with Jurkat NFkB inh;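 active means inhibition reaching about 45% at 4 µM in either replicate, limit read from the data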;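 further: plate controls were PMA/ionomycin stimulated DMSO wells for no effect and unstimulated DMSO wells for full effect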
# 697 NFkB conf = PMA/ionomycin-induced NF-kB reporter inhibitors, 697 retest, confirmation, B-cell NF-kB inhibitor project, cell-based, luminescence, single concentration. shares compounds with 697 NFkB inh. inhibition, % at 4 µM. 2,000 tested, 35% active. 697 B-cell NF-kB luciferase, 16 h; in the data active means inhibition mostly above about 28%, no sharp cut-off; inactive means mostly below about 22%
# The depositor's hits bear a star; nt = no result given.
SMILES,HIF activator,Jurkat NFkB inh,F508del corr,697 NFkB inh,Jurkat NFkB conf,697 NFkB conf
CCOc1ccccc1CN1CCN(Cc2[nH]c3ccccc3c2C)CC1CCO (stereo not drawn),0,10,nt,11,nt,nt
COc1ccccc1C(=O)Nc1ccc(N2CCCCC2)cc1,3,-165,nt,-198,-55,nt
CCOC(=O)Cc1c(C)nc2c(-c3ccccc3)cnn2c1C,1,-20,-1,-23,nt,nt
COc1ccc(OC)c(CCNC(=O)C(C)n2nc(C)c3c(C)n(-c4ccccc4)nc3c2=O)c1 (stereo not drawn),0,3,-2,1,nt,nt
Cc1ccc(C(=O)/C=C/Nc2ccc3c(c2)OCO3)cc1,2,-205,nt,-376,-23,-76
CN1/C(=C\C=[N+](C)c2ccccc2)C(C)(C)c2ccccc21,nt,74*,nt,83*,66*,57*
CCCCc1ccc(-c2ccc(C)cc2O)nc1,1,-150,nt,-317,-129,-253
CCc1ccc(-c2cnc3ccccc3n2)cc1NC(=O)CNC(=O)c1ccccc1,1,-162,-2,-276,-72,-115
C[C@H](NC(=O)N(C)C[C@@H]1OCc2ccccc2-c2c(n(C)c3ccccc23)C(=O)N([C@H](C)CO)C[C@@H]1C)c1ccccc1,nt,nt,0,nt,nt,nt
COc1ccc(NC(=O)Nc2ccc3c(c2)[C@@H]2C[C@@H](CC(=O)N4CCN(C)CC4)O[C@@H](CO)[C@@H]2O3)cc1,nt,nt,3,nt,nt,nt
O=C(CCl)N1CCCC1c1ccc2c(c1)OCCO2 (stereo not drawn),-4,85*,-7,52*,78*,67*
COc1cccc2c1C(CO)N1C(C#N)C3CC(C(=O)O)C(C1C2)N3C (stereo not drawn),nt,97*,-9,104*,96*,102*
CCN(CC)c1ccc(/C=C/c2cccc[n+]2C)c(OC)c1,4,94*,1,75*,78*,88*
COc1cc2ccccc2cc1C(=O)NC1CCCC1,nt,-43,-6,-17,nt,nt
Cc1ccc(-c2nc(Nc3ccccc3)n[nH]2)cc1,nt,-162,nt,-280,-160,-367
Fc1cccc(-c2cc3nc4c(c(NCc5ccco5)n3n2)CCCC4)c1,nt,-172,2,-326,-99,-361
Cc1ccc(NC(=O)c2sc3ccccc3c2Cl)nc1,1,-56,-1,-311,nt,-275
Cc1ccc(NC(=O)c2cnn(-c3ccccc3)c2C)cc1,0,-153,-1,-264,-105,-307
Cc1ccc(N/C=C/C(=O)c2ccccc2)cc1Br,3,-158,4,-282,-72,-183
Nc1ccccc1C#Cc1ccccc1,3,55*,1,-255,-80,-76
CN=c1scc(C)n1/N=C/c1ccc(O)cc1O,1,-165,nt,-290,-110,-250
O=C(CSc1nnc(-c2csc3c2CCCC3)o1)Nc1ccccc1,0,-173,-1,-212,-126,nt
Nc1nc(Nc2ccc(Cl)cc2)nc2ccccc12,0,-181,nt,-440,-100,-367
Oc1c(N=Nc2ccccc2)sc2ccccc12,-1,-176,-4,-268,-128,-286
CCc1cc2cc(C(=O)Nc3ccccc3F)sc2s1,3,-218,nt,2,-104,nt
COCCn1c(C)cc(C(=O)COC(=O)c2n[nH]c3ccccc23)c1C,-2,-55,nt,-393,nt,-117
Cc1nc(NCc2ccco2)c2c(C)c(C)sc2n1,1,70*,nt,-281,58*,-43
CCCOc1ccc(-c2nnc(-c3ccco3)o2)cc1,-4,-73,nt,-223,nt,nt
O=C(Nc1nc2ccccc2[nH]1)c1ccc(OC(F)F)cc1,-2,-165,4,-325,-94,-397
CCOC(=O)C1CCCN(S(=O)(=O)c2ccc(S(=O)(=O)N(CC)CC)cc2)C1 (stereo not drawn),0,60*,2,43*,62*,52*

# Screening results: PubChem, several laboratories
